HT1080-NT tox = kills 2HG-producing HT-1080-NT fibrosarcoma cells; HT-1080-NT fibrosarcoma viability, CellTiter-Glo ATP luminescence, 48 h; hit rate 1.6% among 360,000; Potency, µM (highest dose often 46.1 µM), actives largely listed as cytotoxic; AID 686970;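 also: NT is the 2HG producing partner of a matched IDH1 knockdown line; nearly all actives have a fitted effect of over 55% in size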
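HT-1080-NT fibrosarcoma cells (2HG-overproducing), 750 cells/well in RPMI with 5% FBS, dosed after 2 h and incubated 48 h at 37C. CellTiter-Glo luminescence normalized to DMSO and no-cell wells; concentration-response curves fitted and classed.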
KB-V1 cytotox = KB-V1 MDR subline cytotoxicity. KB-V1 MDR cells viability, CellTiter-Glo, 72 h. Potency, µM (highest dose often 46.1 µM), usual class: cytotoxic. hit rate 3.4% among 400,000; also: nearly all actives have a fitted effect of over 60% in size
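Cytotoxicity toward P-gp-expressing KB-V1 cells was determined as loss of CellTiter-Glo luminescence after 72 h at 37 degrees C. Compounds were tested in quantitative HTS format across a concentration range, with curves fitted to normalized data.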
KB-3-1 cytotox = kills parental KB-3-1 adenocarcinoma cells; KB-3-1 viability, CellTiter-Glo ATP luminescence, 72 h; Potency, µM (doses to about 46.1 µM), hits mostly cytotoxic; hit rate 1.4% among 400,000; AID 1347075; also: nearly all actives have a fitted effect of over 60% in size
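72 h, 37 °C compound treatment of KB-3-1 parental cells; CellTiter-Glo added, 10 min, luminescence read. Data corrected against DMSO-only plates and normalized before curve fitting.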
HT1080 IDH1KD tx = toxicity to HT-1080 IDH1 knockdown cells (counter line) | hit rate 2% among 360,000 | Potency, µM (doses to about 46.1 µM), actives largely listed as cytotoxic | HT-1080 IDH1 knockdown viability, ATP luminescence, 48 h
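After a 2 h attachment period, IDH1KD HT-1080 cells took pin-transferred compound for 48 h at 37 °C; ATP-based luminescence after 10 min room-temperature reagent incubation reported viability.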
A number is an active result; - = inactive; ? = inconclusive; . = no result shown; [ ] = another dose, or the depositor's remark. Hits are enriched below; roughly 5.7% of the tested compounds scored in any of these assays. Calls follow the shape of the dose curve; as a rule, active = well fitted curve in the direction sought with a large enough effect; inconclusive = small, poorly fitted or top-dose-only effect, or another doubt; inactive = no such curve, though single readings can be large; an effect the other way counts as inactive or inconclusive.

SMILES	HT1080-NT tox	KB-V1 cytotox	KB-3-1 cytotox	HT1080 IDH1KD tx
Cc1ccc(CN(Cc2ccco2)c2cnc(S(C)(=O)=O)nc2C(=O)Nc2ccc(Br)cc2)o1	.	?	-	.
CCn1cc([N+](=O)[O-])c(C(=O)Nc2nc(-c3ccc(C)cc3)c(C)s2)n1	-	?	-	?
Oc1cc(NCCN2CCOCC2)cc2cccnc12	.	-	15µM	.
O=C(O)c1ccc(COc2ccccc2Cl)cc1	-	-	-	-
CC1=CC(C)(C)N2C(=O)C3(C(C#N)=C(N)Oc4cc(C)oc(=O)c43)c3cc(C)cc1c32 (stereo unspecified)	-	-	?	-
Cc1c(C(=O)OCC2CCCO2)[nH]c2c1C(=O)CC(c1ccc(N(C)C)cc1)C2 (stereo unspecified)	-	21µM	?	-
O=C(CN1CCC(C(=O)c2ccc3c(c2)OCCO3)CC1)Nc1ccccc1F	?	-	-	?
Cc1ccc2c(CNCCc3ccccc3)c(C(=O)O)n(Cc3ccccc3C)c2c1	.	-	-	.
O=C1c2ccccc2S(=O)(=O)c2cc(N3CCC4(CC3)OCCO4)ccc21	-	7.3µM	-	-
CCOC(=O)Cn1c(=O)n(CC2CCCO2)c2nc(-c3cccc(C)c3)nc(C(N)=O)c21 (stereo unspecified)	.	?	-	.
O=C(Nc1ccc(S(=O)(=O)NC2=NCCCCC2)cc1)c1ccc2ccccc2n1	-	23µM	-	-
CCOC(=O)C1C(=O)NC(c2ccccc2)=NC1c1ccc(F)cc1 (stereo unspecified)	-	-	-	-
Nc1ncnc2c(C3OC(CO)C(O)C3O)scc12 (stereo unspecified)	0.26µM	?	0.1µM	0.037µM
COCCNc1nc2c(c(=O)n(C)c(=O)n2C)n1Cc1cccc(C)c1	-	-	?	-
CC(=O)N1c2ccc(S(=O)(=O)NCCC(=O)Nc3ncccc3C)cc2CC1C (stereo unspecified)	-	-	-	-
CCOCCc1nn2c(=O)cc(COC(=O)c3ccc(NC(=O)c4cccs4)cc3)nc2s1	.	-	-	.
CCOC(=O)N1CCC(NC(=O)C2CCCN(Cc3nc(-c4cccc(C)c4)oc3C)C2)CC1 (stereo unspecified)	?	?	-	?
Cc1cccc(NC(=S)N/C(=N/S(=O)(=O)c2ccccc2)c2ccccc2)c1	-	-	-	-
CC1(C(=O)NCCC(F)(F)F)Cc2c(-c3cccc(C(F)(F)F)c3)ccnc2O1 (stereo unspecified)	21µM	?	?	5.8µM
CCN(CC)S(=O)(=O)c1ccc2nc(NC(=O)c3cccnc3)sc2c1	.	-	-	.
O=C(CCc1nc2ccccc2c(=O)[nH]1)Nc1cc(Cl)ccc1N1CCCC1	-	15µM	-	-
Cc1ccc(C(=O)Nc2cccc(S(=O)(=O)N(C)c3ccccc3)c2)o1	-	16.4µM	-	-
COC(=O)[C@@]12C[C@@H](CC(=O)NCc3ccccc3)C(=O)N(Cc3ccco3)C1=CCC(C)(C)C2	-	?	-	-
Nc1nc(NCCc2ccccc2)nc(NCc2ccccc2)c1[N+](=O)[O-]	-	-	?	-
CCOC(=O)c1c(-c2ccc(C)o2)csc1NC(=O)COC(=O)c1cccs1	-	-	-	-
SMILES	HT1080-NT tox	KB-V1 cytotox	KB-3-1 cytotox	HT1080 IDH1KD tx
Cc1ccc(NC(=O)CSc2nc3ccccc3c3nc4ccccc4n23)cc1	0.4µM	1.6µM	0.92µM	0.28µM
COc1ccc(OC(=O)c2nc(SCc3ccccc3C)ncc2Cl)cc1	.	?	-	.
COc1ccc(OC)c(C(c2nnnn2C2CCCC2)N2CCc3ccccc3C2)c1 (stereo unspecified)	-	16µM	?	-[9.24 µM]
Cc1ccc(NC(=O)CN2C(=O)CC(c3ccco3)Sc3ccccc32)cc1Cl (stereo unspecified)	.	-	-	.
CCOC(=O)N1CCC(NC(=O)c2cc(S(=O)(=O)N3CCc4ccccc43)cn2C)CC1	-	3.3µM	?	-
CN(C)C(=O)c1ccc(NC(=O)c2ccc(-c3ccc(Cl)cc3)o2)cc1	-	21µM	-	-
O=C(C#Cc1ccccc1)c1ccc([N+](=O)[O-])cc1	?	?	23.1µM	?
O=C(NC(c1ccccc1)c1ccccc1)C1CCCC1	-	16µM	-	-
CCOc1ccc2oc(C(=O)N(CC)CC(=O)Nc3c(F)cccc3F)c(C)c2c1	-	?	-	-
O=C(CCSc1nnc2scc(-c3ccccc3)n12)Nc1nc(-c2ccccc2)ns1	-	10µM	-	-
O=C(c1cccs1)c1cn(CCOc2ccccc2Cl)c2ccccc12	.	-	-	.
COc1ccc2c(c1)C(CC(C)=O)N(c1ccc(-c3cccs3)cc1)C(c1ccsc1)=C2 (stereo unspecified)	-	-	10.3µM	-
CCOC(=O)c1cccc(NC(=O)CSc2nc3ccccc3c(=O)n2CC)c1	-	2.3µM	-	-
O=C1c2ccccc2C(=O)c2c(NCc3cccnc3)cccc21	-	8.2µM	-	-
CC(=O)c1ccc(N2CCN(c3ncc(C(F)(F)F)cc3Cl)CC2)cc1	-	-	-	-
COc1ccc(O)c(/C=N/NC(=O)c2ccc(OCc3cccc(Br)c3)cc2)c1	1.64µM	3.26µM	?	5.17µM
CC(CNC(=O)Cn1ncc2c3ccccc3n(Cc3cccc(Cl)c3)c2c1=O)c1ccccc1 (stereo unspecified)	.	?	-	.
COc1ccc(NC(=O)c2sc3nc(C)c(C(=O)Nc4ccc(C)cc4C)c(-c4ccc(C)o4)c3c2N)cc1	.	-	-	.
CCCN1CCN(c2ncnc3c2nnn3Cc2ccccc2)CC1	-	16µM	?	?
